Experimental findings from PubChem BioAssay (EPA / NIEHS) are described below.

Calls of active or inactive are those of the source. How the source made its calls: active means hit-call score of the fitted dose curve at least 0.9, where 1 is the maximum; inactive means score below 0.9.

A short description of assay [1]: ATG_M_19_CIS: Attagene CIS-FACTORIAL HepG2 Assay for M19 Transcription Factor (Internal Marker) (AID 2282939). Conditions: HepG2 Attagene CIS-FACTORIAL M19 internal marker reporter; actives raise or lower the signal. In short, it runs like this:
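HepG2, MRTU transient transfection, 24 h dosing. Total RNA → RT-PCR → 6-FAM primer extension → HpaI digest → CE fluorescence. Bidirectional curve fit, DMSO negative control.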

A short description of assay [2]: ATG_ERE_CIS: Attagene CIS-FACTORIAL HepG2 Assay for Estrogen Response Element (ERE) (AID 2282940). The note with it: HepG2 ERE cis-reporter, Attagene RNA transcript; actives raise or lower the signal. In short, it runs like this: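 After a 24 h chemical treatment, RNA from reporter-transfected HepG2 cells is reverse-transcribed, PCR-amplified and fluorescently labelled. Fragments separated by capillary electrophoresis give reporter signal; DMSO serves as negative control.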

Assay [3] is described as follows: ATG_Ets_CIS: Attagene CIS-FACTORIAL HepG2 Assay for human Erythroblast Transformation Specific (ETS) (AID 2282941). Conditions: HepG2 ETS cis-reporter transcription, actives raise or lower the signal. In short, it runs like this: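 Cis-regulated reporter mRNA induction in HepG2 (transient transfection), 24 h exposure, RT-PCR plus capillary electrophoresis detection; DMSO serves as negative control and baseline.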

In assay [4] the target is Hepatocyte nuclear factor 3-beta (Homo sapiens) (UniProt Q9Y261). The experiment in a line: ATG_FoxA2_CIS: Attagene CIS-FACTORIAL HepG2 Assay for human Forkhead box A2 (FOXA2) (AID 2282942). The note with it: HepG2 cis-reporter transcription factor activity, 24 h; actives raise or lower the signal. In short, it runs like this:
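Fluorescence signal of reporter cDNA fragments, separated by capillary electrophoresis, reflects endogenous transcription factor activity in transfected HepG2 after 24 h. Both increases and decreases fitted against DMSO.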

Assay [5] is described as follows: ATG_FoxO_CIS: Attagene CIS-FACTORIAL HepG2 Assay for human Forkhead box O (FoxO) (AID 2282943). The note with it: HepG2 Attagene cis-reporter, FoxO element, mRNA; actives raise or lower the signal. Put shortly:
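HepG2 cells transiently transfected with cis-element-driven reporter units report endogenous FoxO activity. After 24 h chemical exposure, reporter mRNA quantified by RT-PCR, fluorescent labeling, HpaI digestion and capillary electrophoresis; bidirectional fit versus DMSO.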

The nature of assay [6]: ATG_GATA_CIS: Attagene CIS-FACTORIAL HepG2 Assay for human GATA Binding Protein (AID 2282944). Conditions: HepG2 GATA cis-element reporter, Attagene multiplex mRNA; actives raise or lower the signal. Put shortly:
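Cells: HepG2, transiently transfected with cis-regulated reporter transcription units. Exposure: 24 h. Detection: RT-PCR plus capillary electrophoresis of FAM-labeled fragments. Analysis: bidirectional, DMSO as baseline.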

Assay [7] is described as follows: ATG_GLI_CIS: Attagene CIS-FACTORIAL HepG2 Assay for human Zinc Finger Protein GLI1 (AID 2282945). The note with it: HepG2, Attagene cis-factorial reporter mRNA, GLI element; actives raise or lower the signal. Put shortly:
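Transiently transfected HepG2 cells report endogenous transcription factor activity via cis-element-driven reporter units. After 24 h compound exposure, reporter mRNA was measured by RT-PCR with capillary electrophoresis; bidirectional fitting against DMSO baseline.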

The nature of assay [8]: ATG_GRE_CIS: Attagene CIS-FACTORIAL HepG2 Assay for human Glucocorticoid Response Elements (GRE) (AID 2282947). Conditions: HepG2 GRE cis-reporter, Attagene multiplex mRNA; actives raise or lower the signal. In short, it runs like this:
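Read-out: fluorescent reporter-transcript fragments separated by capillary electrophoresis after RT-PCR. Transiently transfected HepG2 cells carrying cis-element-driven reporter units were dosed for 24 h; gain or loss of signal fitted against DMSO control.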

Assay [9] can be described thus: ATG_ISRE_CIS: Attagene CIS-FACTORIAL HepG2 Assay for human Interferon Regulatory Factor 1 (IRF1) binding to an Interferon-Stimulated Response Element (ISRE) (AID 2282948). The note with it: HepG2 ISRE cis-reporter (Attagene), mRNA transcription readout; actives raise or lower the signal. Put shortly: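 Multiplexed mRNA reporter readout in human liver HepG2 cells: cis-element-driven reporters transfected, compound added for 24 h, transcripts amplified, fluorescently labelled and sized by capillary electrophoresis; curve fitting bidirectional against DMSO.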

The target of assay [10] is Bile acid receptor (Homo sapiens) (UniProt Q96RI1). Briefly: ATG_IR1_CIS: Attagene CIS-FACTORIAL HepG2 Assay for human Nuclear Receptor Subfamily 1 Group H Member 4 (NR1H4), IR1 submotif (AID 2282946). Conditions: IR1 reporter transcription, actives raise or lower the signal. In short, it runs like this:
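Fluorescence of capillary-separated, HpaI-digested RT-PCR reporter products gave IR1-element mRNA induction in HepG2 cells 24 h after dosing. Endogenous transcription factors drove the cis-regulated reporters; activity was fitted bidirectionally against DMSO.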

A word on the AC50: it is the concentration giving half of the maximal activity seen.

Chain of Bile acid receptor (Homo sapiens) (Q96RI1 whole entry, looked up): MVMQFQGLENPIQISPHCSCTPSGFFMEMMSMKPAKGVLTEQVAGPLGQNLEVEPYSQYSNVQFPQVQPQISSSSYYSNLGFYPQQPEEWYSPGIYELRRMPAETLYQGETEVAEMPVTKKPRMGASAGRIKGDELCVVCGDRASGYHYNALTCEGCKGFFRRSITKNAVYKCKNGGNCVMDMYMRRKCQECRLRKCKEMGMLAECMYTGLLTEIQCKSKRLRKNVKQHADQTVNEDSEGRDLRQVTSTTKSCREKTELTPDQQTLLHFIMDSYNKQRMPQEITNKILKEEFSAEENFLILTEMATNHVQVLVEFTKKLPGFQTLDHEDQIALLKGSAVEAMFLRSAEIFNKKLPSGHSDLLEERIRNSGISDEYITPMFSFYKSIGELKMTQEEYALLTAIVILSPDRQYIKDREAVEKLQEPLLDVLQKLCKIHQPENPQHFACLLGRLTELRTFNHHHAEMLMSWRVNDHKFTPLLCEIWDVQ
Chain of Hepatocyte nuclear factor 3-beta (Homo sapiens) (Q9Y261 whole entry, looked up, the tested form may be a part): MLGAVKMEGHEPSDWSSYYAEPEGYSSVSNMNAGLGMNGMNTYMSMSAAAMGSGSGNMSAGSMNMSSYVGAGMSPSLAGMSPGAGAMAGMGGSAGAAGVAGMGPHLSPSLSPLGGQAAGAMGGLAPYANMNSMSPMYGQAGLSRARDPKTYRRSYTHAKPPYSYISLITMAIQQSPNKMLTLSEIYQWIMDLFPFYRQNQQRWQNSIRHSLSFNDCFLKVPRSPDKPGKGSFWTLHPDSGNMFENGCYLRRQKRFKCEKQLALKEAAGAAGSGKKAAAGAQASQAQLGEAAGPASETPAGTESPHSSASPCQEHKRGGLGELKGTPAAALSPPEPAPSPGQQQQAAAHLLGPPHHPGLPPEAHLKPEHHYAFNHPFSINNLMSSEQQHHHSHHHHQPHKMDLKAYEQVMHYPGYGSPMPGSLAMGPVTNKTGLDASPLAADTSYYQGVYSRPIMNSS

Turning to `CC(C)N(C(=O)CCl)c1ccccc1`, the outcome in assay [1], in assay [2], in [3], in assay [4], in assay [6] and in assay [7] was inactive. The call in assay [8] and in assay [9] was inactive. The concentration at half-maximal activity (AC50) in assay [5] was 33.4 µM (active).

As for `CC(C)(C#N)N=NC(C)(C)C#N`, the outcome in [1], in [2], in assay [3], in [4], in assay [5] and in assay [6] was inactive. In addition, the call in [7], in assay [8] and in assay [9] was inactive.

Take `O=[N+]([O-])c1cccc2ccccc12`: the result in assay [1], in [2], in assay [3], in assay [4], in [5] and in assay [6] was inactive. In addition, the outcome in [7] and in [9] was inactive.

`OC[P+](CO)(CO)CO`: the compound was classed as inactive in assay [1], in [2], in assay [3], in assay [4], in assay [5] and in assay [6]. In addition, the outcome in assay [7] and in assay [9] was inactive.

In the case of `CCOP(=O)(OCC)OC(=CCl)c1ccc(Cl)cc1Cl`, the compound was called inactive in assay [1], in assay [3], in assay [4], in assay [5], in assay [6] and in assay [7]. Further, the result in assay [8] was inactive. The concentration at half-maximal activity (AC50) in assay [2] is 11.1 µM (active).

Consider `N#Cc1ccc(Cl)cc1`, for which the compound was classed as inactive in [1], in assay [2], in assay [3], in assay [4], in assay [5] and in [6]. Moreover, the call in [7] and in assay [9] was inactive.

Take `CCOP(=S)(OCC)SCSc1cc(Cl)ccc1Cl`: the call in [1], in [2], in [3], in assay [4], in assay [5] and in assay [6] was inactive. Further, the outcome in assay [7] and in assay [8] was inactive.

Consider `CC(=O)CN(CC(C)=O)N=O`, for which the compound was classed as inactive in assay [1], in [2], in assay [3], in assay [4], in assay [5] and in assay [6]. The compound was classed as inactive in assay [7], in assay [8] and in [9].

As for `CCCCN(CCCCO)N=O`, the call in [1], in assay [3], in assay [4], in assay [5], in assay [6] and in assay [7] was inactive. The outcome in [8] and in [9] was inactive. Moreover, the AC50 in assay [2] is 3.06 µM (active).

As to `CCOP(=O)(OCC)SCCSCC`, the call in [1], in assay [2], in assay [3], in assay [4], in assay [5] and in assay [6] was inactive. In addition, the call in assay [7] and in assay [9] was inactive.

Take `CC1(C)[C@H](/C=C2\CCSC2=O)[C@@H]1C(=O)OCc1coc(Cc2ccccc2)c1`: the result in assay [1], in assay [2], in assay [3], in [4], in [5] and in [6] was inactive. Further, the call in assay [7], in assay [8] and in assay [9] was inactive.

For the compound `Nc1nc(=S)[nH][nH]1`, the call in [1], in [2], in assay [3], in [4], in assay [5] and in assay [6] was inactive. The call in assay [7], in assay [8] and in [9] was inactive.

`N#CCC#N`: the compound was classed as inactive in assay [1], in [2], in [3], in assay [4], in assay [5] and in [6]. In addition, the compound was classed as inactive in assay [7], in assay [8] and in assay [9].

In the case of `Nc1ccc(-c2ccccc2)cc1`, the result in [1], in assay [3], in assay [4], in assay [5], in assay [6] and in assay [7] was inactive. For the same compound, the compound was called inactive in assay [9]. Further, the concentration at half-maximal activity (AC50) in assay [2] is 32 µM (active).

For `O=C(NC(=O)c1c(F)cccc1F)Nc1cc(Cl)c(F)c(Cl)c1F`, the result in assay [1], in assay [2], in assay [3], in assay [4], in assay [5] and in assay [6] was inactive. Moreover, the outcome in assay [7], in assay [8] and in [9] was inactive.

`O=[N+]([O-])c1cc([As](=O)(O)O)ccc1O`: the compound was called inactive in assay [1], in [2], in assay [3], in [4], in [5] and in assay [6]. Also, the outcome in [7], in assay [8] and in assay [9] was inactive.

Regarding `CS(=O)(=O)c1ccc(C(=O)C2C(=O)CCCC2=O)c(Cl)c1COCC(F)(F)F`, the compound was classed as inactive in assay [1], in [3], in assay [4], in assay [5], in [6] and in assay [7]. Besides, the call in [8] and in [9] was inactive. Also, the half-maximal activity concentration (AC50) in [2] was 27.3 µM (active).

Regarding `CCC[N+](CCC)(CCC)CCC`, the compound was called inactive in [1], in assay [2], in assay [3], in [4], in [5] and in [6]. The call in [7] and in [9] was inactive.

On to `CC(C)(c1ccc(O)c(-c2ccccc2)c1)c1ccc(O)c(-c2ccccc2)c1`, for which the compound was called inactive in assay [1], in assay [2], in [3], in assay [5], in assay [6] and in [7]. The compound was called inactive in assay [10], in assay [8] and in assay [9].

On to `O=C(O)COc1cc(Cl)c(Cl)cc1Cl`, for which the compound was classed as inactive in assay [1], in [3], in [4], in assay [5], in assay [6] and in [7]. Also, the result in [10], in assay [8] and in [9] was inactive.

For `Nc1ncn[nH]1`, the compound was classed as inactive in [1], in assay [3], in assay [4], in assay [5], in assay [6] and in assay [7]. In addition, the call in assay [10] and in assay [8] was inactive.
